# Laboratory results published in PubChem BioAssay AID624035 (The Scripps Research Institute Molecular Screening Center, 2012).
# Activity calls are given as the source filed them.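 Rule for the calls: active = compounds cutting enzyme signal by half at 10000 nM or lower, the printed EC50; inactive = the rest.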
# Experiment: optical artefacts in IDE activity readout – biochemical, fluorogenic FRET1 peptide substrate, artefact control for IDE activator project, late-stage follow-up (AID 624035)
# Conditions: recombinant IDE, FRET1 substrate fluorescence, artifact counterscreen
row,Compound,EC50
1,CCN(CC)C1=CC2=CC(=C(C#N)C#N)CCC2CC1 (stereo not drawn),> 10 µM (inactive)
2,N#CC(C#N)=C1C=C2C=C(N3CCCCCC3)CCC2CC1 (stereo not drawn),> 10 µM (inactive)
3,CCN1CCN(C2=CC3=CC(=C(C#N)C#N)CCC3CC2)CC1 (stereo not drawn),> 10 µM (inactive)
4,CCCCN(C)C1=CC2=CC(=C(C#N)C#N)CCC2CC1 (stereo not drawn),> 10 µM (inactive)
5,O=c1ccc2c(-c3ccccc3)c3ccc(O)cc3oc-2c1,> 10 µM (inactive)
6,N#CC(C#N)=C1C=C2C=C(N3CCOCC3)CCC2CC1 (stereo not drawn),> 10 µM (inactive)
7,C/C(CC(=O)Nc1ccc(N(C)C)cc1)=N\NC(=O)c1ccncc1,> 10 µM (inactive)
8,CN(C)/C=C1\C=C2C(=O)c3ccccc3N2C1=O,> 10 µM (inactive)
